Screening data deposited in PubChem BioAssay by National Center for Advancing Translational Sciences (NCATS).
Most compounds without a hit are left out; they make up all but 5.3% or so of the library.
HCV inh: HCV inhibition. AID 651820. 340,000 compounds, 3.4% hits. Potency, µM (doses to about 41.8 µM), for the others: at the highest dose activity change, negative = inhibition, usual class: inhibitors. Huh7.5.1 HCVcc-Cre infection, luciferase reporter, 44 h; active means well fitted inhibition curve with a large enough effect; inconclusive means small, poorly fitted or top-dose-only effect, or another doubt; inactive means no such curve, though single readings can be large or run the other way
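Cells seeded at 1,000/well and cultured 4 h, then compounds added followed by HCVcc-Cre virus (~0.5 moi). After 44 h further culture, luciferase substrate was added, plates held 15 min at room temperature, and luminescence read for 15 sec.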
FMDV inh: foot and mouth disease virus antiviral activity | FMDV antiviral cell-based qHTS | Potency, µM (top dose mostly 57.9 µM), without a hit: at the highest dose activity change, negative = inhibition, usual class: inhibitors | 410,000 compounds, 1.2% hits | AID 1159524; calls by dose curve; tested in HEK293T cells; further: read-out not given here; nearly all actives have a fitted effect of over 45% in size
Vaccinia Venus: vaccinia inhibition (Venus reporter); Vaccinia virus Venus reporter expression, fluorescence; 330,000 compounds, 0.46% hits; Potency, µM (doses to about 36.5 µM), inactives show at the highest dose activity change, negative = inhibition, usual class: inhibitors; calls by dose curve; tested in A549 cells; further: nearly all actives have a fitted effect of over 30% in size
LASV entry inh: Lassa virus entry inhibition; Potency, µM (highest dose often 37.9 µM), inactives show top-dose activity change, negative = inhibition, most hits filed as inhibitors; Lassa virus pseudotype entry inhibition, cell reporter; 300,000 compounds, 1.2% hits; calls by dose curve; tested in HEK293 cells; further: nearly all actives have a fitted effect of over 50% in size
Marburg entry inh: Marburg virus entry inhibition; Marburg virus pseudotyped entry inhibition, cell reporter; Potency, µM (titrated, usually from 37.8 µM), for the others: at the top dose activity change, negative = inhibition, most hits filed as inhibitors; 300,000 compounds, 1.8% hits; calls by dose curve; tested in HEK293 cells
VACV mCherry inh: vaccinia inhibition (mCherry reporter); Vaccinia virus mCherry reporter infection, fluorescence; Potency, µM (doses to about 36.5 µM), inactives show at the highest dose activity change, negative = inhibition, hits mostly inhibitors; 310,000 compounds, 0.63% hits; calls by dose curve; tested in A549 cells; further: nearly all actives have a fitted effect of over 35% in size
Numbers without * were called inactive; i = inactive; ? = inconclusive; . = no result given; [ ] = another dose, or the depositor's remark. On the % scale 0 is the no-effect control and ±100 the full control effect; potency means the concentration at half of the fitted maximal effect.

SMILES	HCV inh	FMDV inh	Vaccinia Venus	LASV entry inh	Marburg entry inh	VACV mCherry inh
CCCc1nc2ccccc2c(C(=O)OCC(=O)NCc2ccc3c(c2)OCO3)c1CC	?	?	.	?	-32%	.
CCCNC(=O)c1c(NC(=O)c2ccccc2F)sc2c1CCCCC2	.	3%	-3%	-16%[46.1 µM]	10%[46.1 µM]	-9%
Cc1ccc(Oc2nc3ccccc3n3cccc23)cc1	7.9µM*	-26%	-21%	3%	-26%[46.1 µM]	.
CN(C)c1ccc(N=Cc2cccn2C)cc1	?	22%	?	6.3µM*	?	?
Cc1ccc(NC(=O)c2ccc(OC(F)(F)F)cc2)cc1S(=O)(=O)N(C)C	3.2µM*	32µM*	?	?	?	?
Cc1ccc(C(=O)Nc2cc(Cl)ccc2-n2cncn2)s1	?	66%	-7%	-2%[46.1 µM]	6%	i
CCC(=O)N[C@@H]1c2ccccc2C2(CCN(Cc3[nH]c4c(Cl)cccc4c3C)CC2)[C@H]1OC	.	-13%	-9%	.	.	-7%
Cc1cccc(C(=O)NCc2nc(-c3cccc(NC(=O)C4CCCN(C)C4)c3)oc2C)n1 (centres undefined)	.	-6%	1%	.	.	-13%
O=[N+]([O-])c1ccc(O)c(/C=N/Nc2ncnc3c2cnn3-c2ccccc2)c1	2.8µM*	27%	.	.	.	.
COC(=O)c1ccccc1NC(=O)c1cnn2c1NC(=C1CC1)C=C2C(F)F	.	.	-17%	.	.	-1%
COc1cccc(C(=O)NCC(c2cccnc2)N2CCN(c3ccccc3OC)CC2)c1 (centres undefined)	?	35µM*	-24%	.	.	-20%
C=CCN1C(=O)CSC1=Nc1ccc(NC(C)=O)cc1	2%	-5%	.	.	.	.
CCCCC(=O)NC(c1ccc(N(CC)CC)cc1)c1ccc2cccnc2c1O (centres undefined)	1.4µM*	-2%	?	?	?	?
COc1cccc(/C=N/Nc2nc(Nc3ccccc3)nc(-n3nc(C)cc3C)n2)c1O	8.9µM*	-23%	?	16µM*	?	.
O=C(CSc1nc2ccccc2c(=O)n1CC1CCCO1)Nc1ccc(F)cc1 (centres undefined)	?	22%	15%	-3%[46.1 µM]	?	-12%
CCO[C@H]1OC(C(=O)O)=C[C@@H](c2ccc3c(c2)OCO3)[C@@H]1CCCO	2.5µM*	-6%	1%	.	.	-12%
CCCNC(=O)c1ccc2c(=O)c(O)c(-c3ccc(C)cc3)[nH]c2c1	-20%[8.37 µM]	-23%	?	.	.	13µM*
CC1=NN(c2nc(N)nc(/C(C#N)=C/c3ccc([N+](=O)[O-])o3)n2)C(C)(C)C1	8.9µM*	?	9%	-1%	?	-3%
C=C1C(=O)[C@]23C[C@H]1CCC2[C@@]1(C)C(C[C@@H]3O)[C@](C)(C(=O)OC)CC[C@@H]1OC(C)=O (some centres undefined)	.	8.9µM*	1.8µM*	.	.	3.2µM*
CC(C)(C)OC(=O)N1CCC(c2c(C(=O)N3CCN(C(=O)c4ccco4)CC3)cnn2-c2ccccc2)CC1	.	-9%	-13%	0%[46.1 µM]	.	-17%
OC(COc1cccc2ccccc12)CN1CCN(c2ccccc2)CC1 (centres undefined)	2%	-10%	.	.	.	.
COc1cccc2sc(NC(=O)c3ccc(S(=O)(=O)N4CCC(C)CC4)cc3)nc12	.	?	-14%	-4%[46.1 µM]	.	-12%
O=C(Nc1ccc(Cl)c(Cl)c1)OCc1cccnc1	22µM*	-19%	.	?	-18%	.
CCOC(=O)NN=C1C[C@@H](O)[C@@H](O)[C@@H]2[C@H]3C(=O)N(C4CCCCC4)C(=O)[C@@H]3CC[C@@H]12	.	.	.	13%[14.3 µM]	-25%[14.2 µM]	.
COc1ccc(CN2C(=O)CSCC2(C)C(=O)Nc2c(C)cccc2C)cc1OC (centres undefined)	.	-8%	-3%	.	.	-10%
SMILES	HCV inh	FMDV inh	Vaccinia Venus	LASV entry inh	Marburg entry inh	VACV mCherry inh
CCCCCCN1C[C@H](n2cc(-c3ccc(F)cc3)nn2)[C@@H](O)C[C@@H]1c1ccc(Cl)cc1	.	-6%	14µM*	.	.	?
COc1ccccc1C(=O)Nc1nnc(-c2ccco2)s1	-9%	.	-4%	-25%	?	-13%
CCN(CC)S(=O)(=O)c1ccc2c(c1)nc(CCC(=O)Nc1ccccc1Cc1ccccc1)n2CC	10µM*	-18%	-19%	?	?	-4%
CC(C)c1ccc2c(c1)C(N1CCN(C)CC1)Cc1cccnc1S2 (centres undefined)	?	-21%	-11%	-10%[46.1 µM]	11µM*	-5%
Fc1cccc(COc2ccc(Nc3ncnc4sc(-c5cccs5)cc34)cc2Cl)c1	.	.	.	16µM*	.	.
CN(C)c1ccc(/C=C/[N+](=O)[O-])cc1	10%	-28%	-10%	0%	-15%	-2%
